These results are taken from ChEMBL document CHEMBL2218924, “A broad activity screen in support of a chemogenomic map for kinase signalling research and drug discovery” (Biochem J, 2013).

Test [1] addresses Homeodomain-interacting protein kinase 3 (Homo sapiens) (UniProt Q9H422). The conditions noted are these: at 10 µM.
Test [2] concerns the target T1, Serine/threonine-protein kinase haspin (Homo sapiens) (UniProt Q8TF76).
T1 sequence (whole entry): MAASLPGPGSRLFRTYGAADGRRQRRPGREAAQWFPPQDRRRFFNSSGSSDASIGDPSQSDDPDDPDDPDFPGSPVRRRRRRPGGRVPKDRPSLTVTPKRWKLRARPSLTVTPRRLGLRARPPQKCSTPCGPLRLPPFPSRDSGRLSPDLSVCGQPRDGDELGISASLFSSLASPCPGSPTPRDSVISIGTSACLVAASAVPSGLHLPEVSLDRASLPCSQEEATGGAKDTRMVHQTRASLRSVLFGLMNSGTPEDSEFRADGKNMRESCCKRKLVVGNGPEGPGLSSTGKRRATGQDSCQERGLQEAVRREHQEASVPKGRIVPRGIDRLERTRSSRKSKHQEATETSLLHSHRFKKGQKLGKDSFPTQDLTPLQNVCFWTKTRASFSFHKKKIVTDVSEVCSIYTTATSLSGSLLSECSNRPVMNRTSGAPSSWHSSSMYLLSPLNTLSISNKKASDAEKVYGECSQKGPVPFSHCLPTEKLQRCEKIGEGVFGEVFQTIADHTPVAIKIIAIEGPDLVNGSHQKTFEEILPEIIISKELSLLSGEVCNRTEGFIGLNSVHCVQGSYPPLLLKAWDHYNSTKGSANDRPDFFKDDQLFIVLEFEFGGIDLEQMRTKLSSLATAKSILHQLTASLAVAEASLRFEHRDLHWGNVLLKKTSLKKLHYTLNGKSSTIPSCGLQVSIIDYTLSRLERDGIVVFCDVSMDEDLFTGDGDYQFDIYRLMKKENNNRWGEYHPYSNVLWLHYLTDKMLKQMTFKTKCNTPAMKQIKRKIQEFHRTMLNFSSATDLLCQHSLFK
The settings on record: at 1 µM.

Test [3] has as its target T1, Serine/threonine-protein kinase haspin (Homo sapiens). The conditions noted are these: at 10 µM.
Test [4] concerns the target Tyrosine-protein kinase HCK (Homo sapiens) (UniProt P08631). The conditions noted are these: at 1 µM.
The target is the same in test [5]. The settings on record: at 10 µM.
For test [6] the target is unchanged. The conditions noted are these: at 1 µM. The source holds these as a separate data set.
For test [7], the target named is Insulin-like growth factor 1 receptor (Homo sapiens) (UniProt P08069). The settings on record: at 1 µM.
Chain of Insulin-like growth factor 1 receptor (Homo sapiens) (P08069 31-736 limits assumed): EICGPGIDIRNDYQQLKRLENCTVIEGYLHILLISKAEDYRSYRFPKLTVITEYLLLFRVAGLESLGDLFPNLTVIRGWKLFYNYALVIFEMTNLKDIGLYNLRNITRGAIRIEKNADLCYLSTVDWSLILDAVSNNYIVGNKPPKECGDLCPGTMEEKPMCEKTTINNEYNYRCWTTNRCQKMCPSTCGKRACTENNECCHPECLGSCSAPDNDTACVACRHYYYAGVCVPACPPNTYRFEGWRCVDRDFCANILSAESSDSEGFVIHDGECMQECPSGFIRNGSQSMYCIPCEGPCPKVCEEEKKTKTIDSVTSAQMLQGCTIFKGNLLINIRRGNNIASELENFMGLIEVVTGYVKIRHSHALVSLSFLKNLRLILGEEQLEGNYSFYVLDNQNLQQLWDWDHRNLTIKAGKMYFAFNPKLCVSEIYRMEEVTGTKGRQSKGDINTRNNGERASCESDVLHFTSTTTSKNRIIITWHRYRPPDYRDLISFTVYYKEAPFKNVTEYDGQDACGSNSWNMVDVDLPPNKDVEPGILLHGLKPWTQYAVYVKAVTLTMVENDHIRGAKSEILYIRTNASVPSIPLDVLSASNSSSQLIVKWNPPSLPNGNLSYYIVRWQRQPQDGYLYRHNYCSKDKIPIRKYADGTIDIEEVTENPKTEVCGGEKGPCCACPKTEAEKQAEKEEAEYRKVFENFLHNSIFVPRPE
Chain of Insulin-like growth factor 1 receptor (Homo sapiens) (P08069 741-1367 limits assumed): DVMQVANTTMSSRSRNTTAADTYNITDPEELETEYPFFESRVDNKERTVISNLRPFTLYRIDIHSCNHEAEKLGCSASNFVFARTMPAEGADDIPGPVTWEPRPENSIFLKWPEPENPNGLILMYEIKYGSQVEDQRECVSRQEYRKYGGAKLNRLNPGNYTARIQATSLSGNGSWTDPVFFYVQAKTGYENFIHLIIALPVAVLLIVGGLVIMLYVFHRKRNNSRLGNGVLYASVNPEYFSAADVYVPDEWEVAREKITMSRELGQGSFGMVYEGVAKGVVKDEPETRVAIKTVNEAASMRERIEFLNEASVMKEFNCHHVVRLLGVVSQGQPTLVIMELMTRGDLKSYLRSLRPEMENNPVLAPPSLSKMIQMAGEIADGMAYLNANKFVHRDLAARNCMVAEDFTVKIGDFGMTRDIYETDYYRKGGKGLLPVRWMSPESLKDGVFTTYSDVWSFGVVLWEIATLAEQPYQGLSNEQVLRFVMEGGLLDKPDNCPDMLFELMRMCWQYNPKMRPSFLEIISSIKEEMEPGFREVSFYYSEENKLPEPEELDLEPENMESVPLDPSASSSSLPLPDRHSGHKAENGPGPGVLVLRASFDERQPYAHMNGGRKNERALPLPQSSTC
The target is the same in test [8]. The settings on record: at 10 µM.
Test [9] has as its target T2, Protein kinase C zeta type (Homo sapiens) (UniProt Q05513).
T2 sequence (whole entry): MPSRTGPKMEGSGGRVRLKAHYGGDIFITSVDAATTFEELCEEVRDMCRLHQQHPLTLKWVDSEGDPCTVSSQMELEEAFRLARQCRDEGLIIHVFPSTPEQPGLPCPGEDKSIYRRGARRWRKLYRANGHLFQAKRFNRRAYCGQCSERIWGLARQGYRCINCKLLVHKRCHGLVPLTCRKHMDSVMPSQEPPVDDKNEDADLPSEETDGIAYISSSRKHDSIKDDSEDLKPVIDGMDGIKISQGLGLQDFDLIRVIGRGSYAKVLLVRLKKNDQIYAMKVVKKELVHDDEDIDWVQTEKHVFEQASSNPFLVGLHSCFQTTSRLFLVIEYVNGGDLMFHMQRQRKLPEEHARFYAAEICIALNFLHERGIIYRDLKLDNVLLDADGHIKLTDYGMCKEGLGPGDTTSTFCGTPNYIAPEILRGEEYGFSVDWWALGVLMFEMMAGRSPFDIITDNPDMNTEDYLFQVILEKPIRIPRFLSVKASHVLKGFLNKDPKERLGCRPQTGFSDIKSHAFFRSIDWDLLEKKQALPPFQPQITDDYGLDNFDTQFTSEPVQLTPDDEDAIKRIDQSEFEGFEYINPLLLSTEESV
The conditions noted are these: at 10 µM.

In test [10] the target is Protein kinase C eta type (Homo sapiens) (UniProt P24723). The conditions noted are these: at 1 µM.
Chain of Protein kinase C eta type (Homo sapiens) (P24723 whole entry): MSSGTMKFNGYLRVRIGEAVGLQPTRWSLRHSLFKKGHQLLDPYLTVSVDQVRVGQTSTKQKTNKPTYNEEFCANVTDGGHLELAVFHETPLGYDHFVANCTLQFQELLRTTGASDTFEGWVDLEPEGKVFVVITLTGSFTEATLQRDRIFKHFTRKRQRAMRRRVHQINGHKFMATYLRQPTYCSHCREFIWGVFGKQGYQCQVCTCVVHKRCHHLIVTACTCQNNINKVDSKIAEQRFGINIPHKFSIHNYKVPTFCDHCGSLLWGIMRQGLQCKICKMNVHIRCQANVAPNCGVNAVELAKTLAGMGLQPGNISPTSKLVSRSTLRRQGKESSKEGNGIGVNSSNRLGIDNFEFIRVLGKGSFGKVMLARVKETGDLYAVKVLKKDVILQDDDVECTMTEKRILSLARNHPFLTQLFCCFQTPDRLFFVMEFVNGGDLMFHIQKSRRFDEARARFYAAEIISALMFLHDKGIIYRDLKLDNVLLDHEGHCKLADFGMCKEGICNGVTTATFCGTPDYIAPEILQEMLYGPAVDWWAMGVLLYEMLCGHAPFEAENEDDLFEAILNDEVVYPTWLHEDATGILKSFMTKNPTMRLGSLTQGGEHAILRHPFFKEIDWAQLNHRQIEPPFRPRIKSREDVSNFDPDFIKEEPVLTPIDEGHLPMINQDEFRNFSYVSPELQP
The target is the same in test [11]. The conditions noted are these: at 10 µM.
Test [12] has as its target Protein kinase C theta type (Homo sapiens) (UniProt Q04759). The conditions noted are these: at 1 µM.
Test [13] shares this target. The conditions noted are these: at 10 µM.
Test [14] concerns the target T3, Protein kinase C iota type (Homo sapiens) (UniProt P41743).
T3 sequence (whole entry): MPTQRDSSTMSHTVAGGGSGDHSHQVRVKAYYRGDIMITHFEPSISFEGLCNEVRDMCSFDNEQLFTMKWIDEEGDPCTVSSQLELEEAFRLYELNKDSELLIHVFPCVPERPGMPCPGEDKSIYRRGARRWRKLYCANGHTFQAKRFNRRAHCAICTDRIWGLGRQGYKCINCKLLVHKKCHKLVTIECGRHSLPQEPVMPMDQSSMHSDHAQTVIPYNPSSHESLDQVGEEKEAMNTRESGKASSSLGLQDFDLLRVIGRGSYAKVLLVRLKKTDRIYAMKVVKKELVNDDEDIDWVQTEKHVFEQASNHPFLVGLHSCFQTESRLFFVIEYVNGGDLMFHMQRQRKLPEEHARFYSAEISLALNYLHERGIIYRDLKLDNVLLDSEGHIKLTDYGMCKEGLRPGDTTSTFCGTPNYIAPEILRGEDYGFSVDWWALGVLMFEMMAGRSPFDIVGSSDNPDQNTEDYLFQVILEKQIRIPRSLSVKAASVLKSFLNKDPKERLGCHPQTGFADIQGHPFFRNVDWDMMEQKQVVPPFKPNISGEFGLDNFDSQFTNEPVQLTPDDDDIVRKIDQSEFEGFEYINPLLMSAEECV
The settings on record: at 1 µM.

Test [15] has as its target T3, Protein kinase C iota type (Homo sapiens). The settings on record: at 10 µM.
Test [16] has as its target T4, Serine/threonine-protein kinase D1 (Homo sapiens) (UniProt Q15139).
T4 sequence (whole entry): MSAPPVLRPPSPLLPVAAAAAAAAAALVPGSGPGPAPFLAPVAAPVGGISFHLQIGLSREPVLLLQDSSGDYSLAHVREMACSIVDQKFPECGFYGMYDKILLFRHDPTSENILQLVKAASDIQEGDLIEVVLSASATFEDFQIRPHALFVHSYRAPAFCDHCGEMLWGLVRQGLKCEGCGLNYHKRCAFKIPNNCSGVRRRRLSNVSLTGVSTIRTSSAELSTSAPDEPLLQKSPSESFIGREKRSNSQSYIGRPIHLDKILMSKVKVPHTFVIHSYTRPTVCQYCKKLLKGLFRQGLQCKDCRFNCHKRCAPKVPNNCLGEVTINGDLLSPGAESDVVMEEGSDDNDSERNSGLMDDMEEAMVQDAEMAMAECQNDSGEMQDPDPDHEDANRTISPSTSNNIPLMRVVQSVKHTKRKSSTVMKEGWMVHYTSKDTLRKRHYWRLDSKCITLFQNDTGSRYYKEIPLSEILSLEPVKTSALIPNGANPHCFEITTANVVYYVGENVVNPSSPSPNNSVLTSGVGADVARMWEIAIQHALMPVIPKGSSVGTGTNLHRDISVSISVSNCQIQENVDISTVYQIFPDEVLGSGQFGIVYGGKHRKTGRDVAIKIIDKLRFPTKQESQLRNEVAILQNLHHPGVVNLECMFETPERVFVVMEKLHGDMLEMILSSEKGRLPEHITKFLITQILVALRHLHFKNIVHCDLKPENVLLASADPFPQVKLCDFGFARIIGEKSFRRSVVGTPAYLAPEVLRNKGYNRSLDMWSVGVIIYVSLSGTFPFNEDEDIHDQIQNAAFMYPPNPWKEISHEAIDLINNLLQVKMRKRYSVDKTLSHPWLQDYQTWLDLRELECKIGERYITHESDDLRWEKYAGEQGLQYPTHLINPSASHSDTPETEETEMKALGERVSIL
The settings on record: at 1 µM.

Test [17] concerns the target T5, Serine/threonine-protein kinase D2 (Homo sapiens) (UniProt Q9BZL6).
T5 sequence (whole entry): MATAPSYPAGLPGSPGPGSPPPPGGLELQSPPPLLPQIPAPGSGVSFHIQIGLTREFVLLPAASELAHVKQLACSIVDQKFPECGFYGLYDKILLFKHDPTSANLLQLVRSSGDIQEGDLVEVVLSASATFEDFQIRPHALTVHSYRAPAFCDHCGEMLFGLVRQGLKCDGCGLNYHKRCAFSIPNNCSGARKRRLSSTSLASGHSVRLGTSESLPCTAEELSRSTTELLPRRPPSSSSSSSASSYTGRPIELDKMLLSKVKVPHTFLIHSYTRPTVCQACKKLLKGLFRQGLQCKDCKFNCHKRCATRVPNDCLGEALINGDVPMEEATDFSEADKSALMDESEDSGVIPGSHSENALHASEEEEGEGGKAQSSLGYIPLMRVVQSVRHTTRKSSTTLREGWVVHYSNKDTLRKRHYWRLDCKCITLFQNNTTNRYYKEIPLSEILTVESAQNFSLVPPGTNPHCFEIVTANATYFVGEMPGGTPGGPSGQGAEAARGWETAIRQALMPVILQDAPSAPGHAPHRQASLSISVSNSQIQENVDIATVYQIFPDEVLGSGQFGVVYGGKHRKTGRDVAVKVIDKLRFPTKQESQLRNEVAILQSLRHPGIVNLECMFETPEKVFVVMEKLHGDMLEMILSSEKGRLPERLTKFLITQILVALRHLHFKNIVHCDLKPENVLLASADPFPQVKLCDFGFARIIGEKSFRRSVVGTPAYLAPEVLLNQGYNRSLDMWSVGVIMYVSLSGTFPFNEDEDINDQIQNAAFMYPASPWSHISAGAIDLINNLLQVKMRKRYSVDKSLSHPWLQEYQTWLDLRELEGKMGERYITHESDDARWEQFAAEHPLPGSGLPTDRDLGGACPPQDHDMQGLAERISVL
The settings on record: at 1 µM.

Test [18] deals with T5, Serine/threonine-protein kinase D2 (Homo sapiens). The conditions noted are these: at 10 µM.
Test [19] concerns the target Tyrosine-protein kinase HCK (Homo sapiens) (UniProt P08631). The settings on record: at 10 µM. The source holds these as a separate data set.
The target of test [20] is T4, Serine/threonine-protein kinase D1 (Homo sapiens). The conditions noted are these: at 10 µM.

Molecules are shown by their SMILES.

Chain of Protein kinase C theta type (Homo sapiens) (Q04759 whole entry, looked up): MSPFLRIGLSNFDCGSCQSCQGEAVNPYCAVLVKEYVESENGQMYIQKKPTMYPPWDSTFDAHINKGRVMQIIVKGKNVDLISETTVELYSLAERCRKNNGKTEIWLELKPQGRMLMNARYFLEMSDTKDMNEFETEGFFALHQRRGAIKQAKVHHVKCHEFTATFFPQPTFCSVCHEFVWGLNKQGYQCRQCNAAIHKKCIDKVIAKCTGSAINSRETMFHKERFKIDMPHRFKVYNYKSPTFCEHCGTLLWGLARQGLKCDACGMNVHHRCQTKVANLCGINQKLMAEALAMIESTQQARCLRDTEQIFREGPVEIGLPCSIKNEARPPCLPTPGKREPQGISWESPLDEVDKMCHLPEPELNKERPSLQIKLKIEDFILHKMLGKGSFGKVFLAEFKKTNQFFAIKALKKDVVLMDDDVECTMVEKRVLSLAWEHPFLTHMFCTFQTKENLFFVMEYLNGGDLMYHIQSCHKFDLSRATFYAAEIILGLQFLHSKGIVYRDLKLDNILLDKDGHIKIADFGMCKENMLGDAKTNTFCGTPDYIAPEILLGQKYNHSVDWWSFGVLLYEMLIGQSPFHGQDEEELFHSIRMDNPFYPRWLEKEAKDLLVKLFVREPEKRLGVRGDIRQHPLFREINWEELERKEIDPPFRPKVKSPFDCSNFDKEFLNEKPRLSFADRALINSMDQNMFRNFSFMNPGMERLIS
Chain of Homeodomain-interacting protein kinase 3 (Homo sapiens) (Q9H422 whole entry, looked up): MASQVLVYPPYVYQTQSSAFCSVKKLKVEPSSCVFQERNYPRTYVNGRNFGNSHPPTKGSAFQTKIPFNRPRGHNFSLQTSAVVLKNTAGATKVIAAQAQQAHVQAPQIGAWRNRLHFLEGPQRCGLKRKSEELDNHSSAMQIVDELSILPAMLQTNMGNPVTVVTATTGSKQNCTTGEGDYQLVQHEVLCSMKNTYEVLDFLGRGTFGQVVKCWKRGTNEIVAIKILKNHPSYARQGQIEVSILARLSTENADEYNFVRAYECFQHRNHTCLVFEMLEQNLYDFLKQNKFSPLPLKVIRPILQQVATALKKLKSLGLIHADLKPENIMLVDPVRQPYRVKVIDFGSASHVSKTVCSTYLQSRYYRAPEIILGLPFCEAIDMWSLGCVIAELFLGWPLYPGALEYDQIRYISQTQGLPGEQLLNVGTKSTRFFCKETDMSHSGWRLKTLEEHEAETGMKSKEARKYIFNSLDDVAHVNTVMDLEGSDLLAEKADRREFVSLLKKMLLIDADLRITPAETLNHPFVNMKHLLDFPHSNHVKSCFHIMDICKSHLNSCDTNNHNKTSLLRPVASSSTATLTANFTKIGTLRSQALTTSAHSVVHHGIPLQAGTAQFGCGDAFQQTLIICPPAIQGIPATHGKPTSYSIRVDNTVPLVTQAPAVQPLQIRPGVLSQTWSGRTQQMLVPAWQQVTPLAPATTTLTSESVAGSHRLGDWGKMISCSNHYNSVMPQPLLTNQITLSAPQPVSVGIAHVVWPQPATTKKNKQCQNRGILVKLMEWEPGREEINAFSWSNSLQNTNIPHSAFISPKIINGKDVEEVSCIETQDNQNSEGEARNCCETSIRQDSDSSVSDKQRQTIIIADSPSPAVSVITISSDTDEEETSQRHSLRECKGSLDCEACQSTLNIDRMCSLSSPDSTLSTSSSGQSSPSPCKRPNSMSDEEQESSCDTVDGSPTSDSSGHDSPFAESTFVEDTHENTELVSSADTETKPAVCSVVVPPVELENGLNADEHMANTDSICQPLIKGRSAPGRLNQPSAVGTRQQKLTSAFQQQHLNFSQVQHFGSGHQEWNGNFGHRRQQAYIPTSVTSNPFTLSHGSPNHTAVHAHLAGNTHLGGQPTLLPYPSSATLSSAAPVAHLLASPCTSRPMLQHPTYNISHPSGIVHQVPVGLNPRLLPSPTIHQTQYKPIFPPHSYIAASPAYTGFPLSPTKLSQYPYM
Chain of Tyrosine-protein kinase HCK (Homo sapiens) (P08631 2-526 limits assumed): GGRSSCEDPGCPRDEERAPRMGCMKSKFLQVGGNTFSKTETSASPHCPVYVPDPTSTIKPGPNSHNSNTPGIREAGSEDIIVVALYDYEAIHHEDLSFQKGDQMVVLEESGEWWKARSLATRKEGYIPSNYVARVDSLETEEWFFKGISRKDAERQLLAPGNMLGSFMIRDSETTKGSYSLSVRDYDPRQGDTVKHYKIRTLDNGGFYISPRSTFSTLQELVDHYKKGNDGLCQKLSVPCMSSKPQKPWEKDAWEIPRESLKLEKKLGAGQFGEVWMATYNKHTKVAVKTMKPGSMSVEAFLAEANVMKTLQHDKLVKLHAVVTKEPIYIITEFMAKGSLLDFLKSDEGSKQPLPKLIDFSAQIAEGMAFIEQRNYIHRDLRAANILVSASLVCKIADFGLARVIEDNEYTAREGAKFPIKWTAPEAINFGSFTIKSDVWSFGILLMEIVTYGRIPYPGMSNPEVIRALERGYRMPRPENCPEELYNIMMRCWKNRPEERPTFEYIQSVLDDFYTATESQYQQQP

What is called residual activity is the signal under treatment as a percentage of the control signal. Take `CC(C)(C)n1nc(Cc2cccc3ccccc23)c2c(N)ncnc21`: the residual activity in test [1] was 97%; in [2], 79%; in test [3] it was 16%; in [4], 32%; in test [5], 3%; in test [6], 43%. In addition, the residual activity in [7] stood at 142%; in [8] it was 96%; in test [9], 116%; in test [10], 77%; in test [11], 86%; in test [12], 98%. Moreover, the residual activity in test [13] was 92%; in [14] it was 115% (inactive); in test [15], 82%; in test [16], 22%; in [17] it was 80%; in test [18] it was 24%.
In the case of `Nc1ncnc2c1c(-c1ccc(Oc3ccccc3)cc1)cn2C1CCCC1`, the residual activity in test [1] was determined as 97%; in test [2], 90%; in [3], 44%; in [4] it was 2%; in [5], 1%; in [6], 1%. Besides, the residual activity is -2% in test [19]; 127% in test [7]; 119% in test [8]; 107% in test [9]; 95% in test [10]; 67% in [11]. The residual activity in test [12] is 94%; in [13], 109%; in [14], 87% (inactive); in test [15] it was 76%; in [17], 93%; in test [18] it was 95%.
For `CC(C)c1nn(-c2c(Cl)cccc2Cl)c2nc(Cc3ccc(OCCO)cc3)[nH]c(=O)c12`, the residual activity worked out at 103% in test [1]; 97% in test [2]; 56% in test [3]; 75% in test [4]; 56% in test [5]; 98% in [6]. Further, the residual activity was 86% in test [19]; 135% in test [7]; 103% in [8]; 93% in test [9]; 92% in [10]; 91% in [11]. Moreover, the residual activity in test [12] is 90%; in test [13], 80%; in [14], 99% (inactive); in test [15] it was 102%; in test [20], 95%; in test [17], 95%. Besides, in test [18], the residual activity worked out at 91%.
With `CC(C)[C@H](CO)Nc1nc(Nc2cc(N)cc(Cl)c2)c2ncn(C(C)C)c2n1`, the residual activity in test [1] was found to be 73%; in [2], 57%; in test [3], 20%; in [4], 27%; in [5], 5%; in test [6], 50%. For the same compound, the residual activity was 9% in test [19]; 118% in [7]; 92% in test [8]; 97% in test [10]; 99% in test [11]; 77% in test [12]. Moreover, the residual activity came to 23% in test [13]; 89% in [15]; 99% in [16]; 81% in [20]; 96% in [17]; 99% in test [18].
In the case of `O=c1cc(N2CCOCC2)oc2c1ccc1ccccc12`, the residual activity amounted to 21% in [1]; 74% in [2]; 26% in [3]; 85% in [4]; 77% in test [5]; 101% in [6]. The residual activity in [19] came out at 110%; in [9], 91%; in [10] it was 94%; in test [11], 79%; in [12] it was 94%; in test [13], 105%. The residual activity in test [14] was 85% (inactive); in test [15], 97%; in test [16], 77%; in [20], 79%; in test [17], 100%; in test [18] it was 94%.
Regarding `O=C1Nc2ccccc2/C1=C\c1c(Cl)[nH]c2ccccc12`, the residual activity was 85% in test [2]; 61% in [3]; 79% in test [4]; 27% in [5]; 87% in test [19]; 80% in [11]. In addition, the residual activity in [12] worked out at 81%; in test [13] it was 71%; in [16], 99%; in test [20], 65%.
